Hits are enriched below; roughly 11% of the tested compounds scored in any of these assays.
Sfp inh: blocks B. subtilis Sfp PPTase activity. Q9F4F7. Biochemical Sfp PPTase activity, qHTS. Potency, µM, inactives show largest response in the series, negative = inhibition, hits mostly inhibitors. actives 3.5% (n = 310,000);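 also: the enzyme is Sfp with the accession as filed and its product quenches rhodamine fluorescence; potency is read from the fitted curve at half-maximal effect; 0% = enzyme reaction without inhibitor and -100% = no enzyme wells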
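Fluorescence-quenching assay with 15 nM Sfp, 5 uM rhodamine-CoA and 12.5 uM BHQ-2-labelled ybbR peptide in pH 7.6 Hepes/MgCl2 buffer. Enzyme was pre-incubated with compound for 15 min at room temperature. Rate was taken from the 30-min fluorescence change (525/598 nm).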
FBPA coupling cs: inhibits coupling enzyme system, counter-screen for aldolase hits | AID 2472 | coupling enzyme system counterscreen, AmpLite Red fluorescence | activity change, negative = inhibition, % at 58.2 µM, hits read low | actives 0.67% (n = 290,000); in the data active = activity change below about -30%
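Activity here indicates interference with the coupling reaction, not aldolase inhibition. Compounds at 57.5 uM final met coupling enzymes for 10 min at RT; substrate and AmpLite Red detection followed, with a 525/598 nm fluorescence read after 20 min.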
G9a inh: G9a (human) methyltransferase inhibition | Potency, µM (series often up to 102 µM), for inactives: at the top dose activity, negative = inhibition, actives largely listed as inhibitors | G9a H3K9 monomethylation, AlphaScreen, 2 h | AID 504332 | actives 8.8% (n = 350,000); also: potency is read from the fitted curve at half-maximal effect; nearly all actives have a fitted effect of over 75% in size
Target sequence (Q96KQ7 913-1193 limits assumed): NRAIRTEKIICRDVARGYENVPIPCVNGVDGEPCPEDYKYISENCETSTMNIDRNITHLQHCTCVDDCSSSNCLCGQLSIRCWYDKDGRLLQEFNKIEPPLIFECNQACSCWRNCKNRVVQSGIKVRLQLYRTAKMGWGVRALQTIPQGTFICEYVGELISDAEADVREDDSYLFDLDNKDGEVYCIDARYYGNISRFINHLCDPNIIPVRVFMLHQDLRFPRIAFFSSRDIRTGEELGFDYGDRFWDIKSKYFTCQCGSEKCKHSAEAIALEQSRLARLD
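Chemiluminescent proximity detection of H3K9 monomethylation, read after 10 min bead incubation in the dark. Reaction: 20 nM G9a, 500 nM biotin-H3K9 peptide, 20 uM SAM cofactor, 2 h, room temperature, following 15 min enzyme-compound preincubation.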
Tau ThT inhib: tau fibrillization inhibition (ThT binding). P10636. recombinant tau K18 P301L, heparin-induced fibrillization, ThT fluorescence. Potency, µM (top dose mostly 57.4 µM), for inactives: at the highest dose activity, negative = inhibition, most hits filed as inhibitors. actives 2.1% (n = 270,000). AID 1460; also: potency is read from the fitted curve at half-maximal effect; nearly all actives have a fitted effect of over 55% in size
Target sequence (P10636 561-689 P618L limits assumed): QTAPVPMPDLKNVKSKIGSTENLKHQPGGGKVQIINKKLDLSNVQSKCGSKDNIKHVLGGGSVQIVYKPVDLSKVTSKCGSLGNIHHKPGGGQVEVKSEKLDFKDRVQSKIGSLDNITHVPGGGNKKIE
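Tau K18 P301L fragment (15 uM unlabeled plus 0.24 uM Alexa 594-labeled) in 100 mM sodium acetate pH 7 with compound, fibrillization induced by 20 uM heparin for 6 hr at 37 C. Thioflavin T (30 uM) added, fluorescence read after 1 hr (ex 450, em 510 nm).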
Tau fluor counter: counter-screen for tau fibril formation inhibitors; AID 1463; tau K18 P301L (four-repeat tau fragment) Alexa594 fluorescence, heparin fibrillization; Potency, µM (titrated, usually from 57.7 µM), without a hit: top-dose activity change, negative = decrease; actives 0.93% (n = 280,000); also: potency is read from the fitted curve at half-maximal effect; nearly all actives have a fitted effect of over 55% in size
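Human K18 P301L tau (15 uM unlabeled plus 0.24 uM Alexa 594-labeled, final) in 100 mM sodium acetate pH 7 was mixed with compound and 20 uM heparin and incubated 6 hr at 37 C.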
Tau FP inhib: blocks human tau fibril formation measured by polarization; P10636; K18 P301L tau heparin fibrillization, Alexa594 FP, 6 h; Potency, µM (top dose mostly 57.7 µM), without a hit: at the highest dose activity, negative = inhibition, usual class: inhibitors; actives 0.39% (n = 280,000); also: potency is read from the fitted curve at half-maximal effect; nearly all actives have a fitted effect of over 55% in size
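Human tau K18 […] P301L fragment, 15 uM unlabeled plus 0.24 uM Alexa 594-labeled tau (final), with compound and 20 uM heparin in 100 mM sodium acetate pH 7; 6 hr at 37 C, then Alexa 594 FP read.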
Numbers without * were called inactive; ? = inconclusive; / = no result given; ! = repeats disagree; [ ] = another dose, or the depositor's remark. Unless noted, calls follow the shape of the dose curve; as a rule, active = well fitted curve in the direction sought with a large enough effect; inconclusive = small, poorly fitted or top-dose-only effect, or another doubt; inactive = no such curve, though single readings can be large; an effect the other way counts as inactive or inconclusive. Unless noted, % is scaled to controls: 0 for no effect and ±100 for the full control effect.

SMILES | Sfp inh | FBPA coupling cs | G9a inh | Tau ThT inhib | Tau fluor counter | Tau FP inhib
Cc1ccc(S(=O)(=O)c2nc(-c3ccc(F)cc3)oc2N2CCN(c3ccccc3)CC2)cc1 | / | / | ? | ? | ? | -12%
O=C(CN1C(=O)S/C(=C\c2ccccc2)C1=O)NCCCn1ccnc1 | -23% | / | 35µM* | / | / | /
O=C(c1ccc(-n2cccn2)cc1)N1CCc2c([nH]c3ccccc23)C1c1ccccn1 (centres undefined) | -9% | -5 | ? | ? | ? | 11%
CCc1cc(=O)oc2cc(C)cc(OCC(=O)NCc3ccncc3)c12 | 8% | / | / | / | / | /
C/C(CC(=O)Nc1ccc2c(c1)OCCO2)=N\NC(=O)COc1ccc(C)cc1Br | 2% | 3 | 7% | / | / | /
COc1ccc2c(c1)N(C[C@@H](C)CN(C)C)c1ccccc1S2 | 4% | -1 | 7.9µM* | / | / | /
CC1CN2C(c3ccc(Cl)cc3)=CSC2=N1 (centres undefined) | -9% | -3 | 45µM* | / | / | /
Cn1c(SCC(=O)c2cc(Cl)c(Cl)s2)nnc1-c1ccco1 | 18µM* | 13 | ? | ? | -19% | -13%
COC(=O)C1Cc2c([nH]c3ccccc23)C(C)N1 (centres undefined) | 9% | 2 | 20µM* | -16% | -11% | -1%
O=C(C1CCN(C2CC(=O)N(c3ccc(F)cc3)C2=O)CC1)N1CCOCC1 (centres undefined) | -14% | 5 | ? | -14% | 0% | -2%
CSCCC(C(=O)N(C)CC(=O)Nc1cccc(F)c1)N1C(=O)c2ccccc2C1=O (centres undefined) | / | / | -8%[12.7 µM] | / | / | /
Clc1ccc(SCCOCCN2CCOCC2)cc1 | -29% | 0 | 6.3µM* | / | / | /
CCn1c(/C=C2/C(=O)N(C)c3ccccc32)nc2ccccc2c1=O | -29% | -4 | 50µM* | 7% | 2% | 3%
COc1cccc(C(=S)N2CCCC2)c1OC | 50µM* | -2 | 8.9µM* | / | / | /
CN(C)Cc1cc(C(C)(C)c2cc(CN(C)C)c(O)c(CN(C)C)c2)cc(CN(C)C)c1O | -3% | -1 | ? | -8% | -1% | 5%
Cc1nc(-c2ccc(F)cc2)c(CC(=O)N(C)CC(=O)Nc2ccccc2Br)s1 | / | / | 9%[2.33 µM] | / | / | /
CCOC(=O)c1noc2nc(C)n(Cc3cccc(C#N)c3)c(=O)c12 | / | / | 17%[59 µM] | 1% | 3% | -2%
Clc1ccc2nc(CN3CCCCC3)cn2c1 | -8% | 5 | 50µM* | 4% | 4% | 0%
CCOC(=O)C1CCN(Cc2ccc(Cl)c(Cl)c2)CC1 | -18% | 1 | 1%[12.7 µM] | -3% | 1% | -1%
CCOC(=O)c1cnc2ccccc2c1NCc1ccco1 | 45µM* | 0 | 1% | ? | -30% | -4%
COc1ccc(CCNC(=O)CSc2ccc3nnc(CCNC(=O)c4ccccc4)n3n2)cc1OC | 1% | / | / | / | / | /
O=S(=O)(c1cccc2cccnc12)N1CCCCC1 | 4% | / | / | / | / | /
Cc1ccc(/C=N/NC(=O)C2(O)c3ccccc3-c3ccccc32)o1 | ? | 0 | 56µM* | 4% | 11% | 7%
CCCn1c2ccccc2c2cnn(CC(=O)N3CCC(C(=O)OCC)CC3)c(=O)c21 | / | / | -1%[59 µM] | -3% | -5% | -6%
CC(C)(C)c1ccc(OCC(=O)OCCNC(=O)c2cccnc2)cc1 | 7% | 3 | 50µM* | -14% | -4% | ?
SMILES | Sfp inh | FBPA coupling cs | G9a inh | Tau ThT inhib | Tau fluor counter | Tau FP inhib
Cc1c(C(=O)c2ccccc2)c2ccccn2c1CCC#N | 14% | -10 | ? | / | -5% | -6%
CCCOc1cccc(C2/C(=C(/O)c3ccc4c(c3)CC(C)O4)C(=O)C(=O)N2CCN2CCOCC2)c1 (centres undefined) | 3% | 0 | 50µM* | / | / | /
COc1ccccc1/C=C/CN1CCCCC1 | 4% | 1 | 28µM* | / | / | /
COc1cccc(CNC(=O)c2ccc(-c3nc(CS(=O)c4ccccc4)c(C)o3)cc2)c1 (centres undefined) | / | / | ? | 5% | -2% | 0%
COc1ccc(CCNCc2c(C(=O)O)c(C)n(Cc3ccccc3C)c2C)c(OC)c1 | / | / | -3%[59 µM] | -2% | 0% | -5%
COC(=O)c1ccc2nc(C)cc(Nc3ccc(N(C)C)cc3)c2c1 | -6% | -2 | 50µM* | ? | ? | -2%
COC(=O)c1cc2c(ccn2-c2ccc(F)cc2)n1Cc1ccc(OC(C)=O)cc1 | 16% | 1 | 50µM* | 1% | -8% | 2%
O=C(/C=C/c1ccco1)NC(=S)Nc1cccc(C(=O)O)c1 | 79µM* | -2 | 8.9µM* | / | / | /
CN(C)N(C(=O)c1cc(-c2cccs2)nn1-c1ccccc1)C1CCS(=O)(=O)C1 (centres undefined) | / | / | 18µM* | / | / | /
COc1ccccc1-c1cncnc1NCc1cnc(C)cn1 | 79µM* | 0 | 25%[0.501 µM] | / | / | /
O=C(CCc1ccccc1)NC1CCCc2ccccc21 (centres undefined) | -10% | -1 | 11% | / | / | /
O=C(O)C1Sc2[nH]c(=O)sc2C2c3cc(Br)ccc3OC(=O)C12 (centres undefined) | ? | -1 | / | / | -15% | -9%
CCc1nnc(NC(=O)c2nc(S(=O)(=O)Cc3ccccc3)ncc2Cl)s1 | ? | / | 28µM* | / | / | /
O=c1c2ccccc2nnn1CSc1nnc(C2COc3ccccc3O2)n1-c1ccccc1 (centres undefined) | 1% | 1 | ? | -8% | -9% | 4%
CSCCC(NC(=O)c1ccccc1Cl)C(=O)Nc1ccncc1 (centres undefined) | / | / | 40µM* | / | / | /
COc1ccc(S(=O)(=O)N2CCC(C(=O)Nc3ccccc3)CC2)cc1OC | / | / | 3%[59 µM] | 3% | -4% | -15%
COc1ccc(CN2C(=O)c3cccnc3C2Nc2cc(Cl)c(OC)cc2OC)cc1 (centres undefined) | -27% | -2 | 45µM* | ? | ? | 0%
CCOP(=O)(O)c1ccccc1OCCOCCOc1ccccc1P(=O)(O)OCC | 17% | 3 | 56µM* | -19% | -11% | -1%
N=c1c(S(=O)(=O)c2ccccc2)cc2c(=O)n3ccccc3nc2n1Cc1ccco1 | ? | 1 | -3%[59 µM] | ? | -11% | -5%

Compound activity (PubChem)
